The values that follow come from PubChem BioAssay (Tox21).

Each structure is given as a SMILES string. Results filed as inconclusive are left out. Entries that show only a call come without a potency. Active and inactive are the calls of the source. Calls come from the whole dose curve; as a rule, active = well fitted inhibition curve with a large enough effect in the signal ratio in the repeat runs, with a control signal flat; inconclusive = weak or mixed curves, or effect the other way; inactive = flat fitted curve, though single readings scatter; the % refers to the signal ratio.

Chain of D(2) dopamine receptor (Homo sapiens) (P14416 whole entry, looked up): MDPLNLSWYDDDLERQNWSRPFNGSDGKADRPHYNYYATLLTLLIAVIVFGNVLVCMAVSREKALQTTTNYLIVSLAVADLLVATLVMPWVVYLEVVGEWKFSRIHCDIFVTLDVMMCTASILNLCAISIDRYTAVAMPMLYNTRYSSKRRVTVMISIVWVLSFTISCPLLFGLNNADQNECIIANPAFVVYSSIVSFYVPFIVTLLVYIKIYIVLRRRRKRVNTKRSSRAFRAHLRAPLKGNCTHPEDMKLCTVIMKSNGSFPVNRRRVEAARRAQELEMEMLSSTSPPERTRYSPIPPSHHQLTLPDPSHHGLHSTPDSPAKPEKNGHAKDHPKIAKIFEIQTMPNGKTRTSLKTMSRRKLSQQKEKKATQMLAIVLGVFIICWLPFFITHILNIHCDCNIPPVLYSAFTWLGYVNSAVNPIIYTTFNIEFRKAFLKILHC

This assay addresses D(2) dopamine receptor (Homo sapiens) (UniProt P14416). In words: Dopamine D2 receptor (DRD2) small molecule antagonists, cell-based qHTS assay (AID 1963595). To be noted: HEK293-DRD2 cAMP HTRF antagonist mode; series mostly up to 92.4 µM. Put shortly:
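Stable D2 receptor HEK293 line, 24 h after seeding. Compound preincubated 10 min, then quinpirole (12 nM) with forskolin analogue NKH477 (200 nM), 30 min, room temperature. Detection by time-resolved FRET of cAMP.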
In the case of `O=C1CN=C(c2ccccc2)c2cc([N+](=O)[O-])ccc2N1`, the Potency entry was “inactive”.

On to `C#CC(C)(C)O`, for which the Potency result is “inactive”.

Regarding `Brc1cccc(-c2ccccc2)c1`, the Potency result was “inactive”.

Regarding `CC[N+]1(CCOC(=O)C(O)(c2ccccc2)c2ccccc2)CCCCC1`, the Potency result was “inactive”.

On to `CCCCOC(=O)c1ccccc1N`, for which the Potency result was “inactive”.

As to `O=S(=O)(Cl)c1ccccc1`, the Potency result was “inactive”.

In the case of `CC(C)CC(N(C)C)C1(c2ccc(Cl)cc2)CCC1` (stereo not drawn), the Potency result is “inactive”.

Take `C[N+]1(CCC(C(N)=O)(c2ccccc2)c2ccccc2)CCCCC1`: the Potency entry was “inactive”.

As to `Nc1ccc([N+](=O)[O-])cc1[N+](=O)[O-]`, the Potency entry was “inactive”.

For the molecule `CC1(C)COP(Oc2ccccc2)OC1`, the Potency entry is “inactive”.

For the molecule `CNC(=O)O/N=C(\C)SC`, the Potency entry is “inactive”.

In the case of `C[C@H](N)C(=O)c1ccccc1`, the Potency result is “inactive”.

As to `O=C1OC(=O)C2C1C1(Cl)C(Cl)=C(Cl)C2(Cl)C1(Cl)Cl` (stereo not drawn), the Potency result was “inactive”.

`Nc1cc2c3c(c1)C(c1ccccc1)=N[C@@H](NC(=O)c1cccnc1)C(=O)N3CC2`: the Potency result was “inactive”.

Regarding `O=C(Nc1ccc(F)cc1F)c1cccnc1Oc1cccc(C(F)(F)F)c1`, the Potency result was “inactive”.

As for `Fc1ccc(C2(Cn3cncn3)OC2c2ccccc2Cl)cc1` (stereo not drawn), the Potency result is “inactive”.

Take `O=C(O)[C@H](O)[C@@H](O)C(=O)O`: the Potency result is “inactive”.

For the molecule `CN1C(=O)COc2c(C(=O)NC3CN4CCC3CC4)cc(Cl)cc21` (stereo not drawn), the Potency result is “inactive”.

With `COc1c2c(cc3c1OCO3)CCN(C)C2`, the Potency result is “inactive”.

Take `O=[N+]([O-])c1cc(Cl)c(Cl)cc1Cl`: the Potency result is “inactive”.

Regarding `c1ccc(Nc2ccc(Nc3ccccc3)cc2)cc1`, the Potency result was “inactive”.

With `Cc1cnc2c(C(=O)O)c(Cl)ccc2c1`, the Potency result is “inactive”.

For `Cc1ccn2nc(S(=O)(=O)Nc3c(F)cccc3F)nc2n1`, the Potency result was “inactive”.
